Rows were chosen to be rich in hits. Some 4.7% of all compounds tested hit in one or more screens of this group.
ADAM10 inh – inhibitors of human ADAM10; AID 720582; hit rate 0.62% among 370,000; recombinant ADAM10, EDANS/DABCYL FRET peptide cleavage, 3 h; inhibition, % at 7 µM;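 active = inhibition above a per-campaign cutoff equal to the mean of compounds falling between control-based bounds plus 3 SD, cut at about 20% in these data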;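 note: 0% = DMSO wells while the 100% control is not disclosed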
ADAM17 inh – inhibitors of human ADAM17; inhibition, % at 6.95 µM; recombinant ADAM17, EDANS/DABCYL FRET peptide cleavage; P78536; AID 720648; hit rate 0.83% among 370,000;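 active = inhibition above the mean of compounds lying between control limits plus 3 SD, set per campaign, cut at about 8.5% in these data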;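 note: 0% = DMSO-only wells as the low control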
rCAG binder – molecules binding r(CAG) RNA repeats; r(CAG) RNA repeat, TO-PRO-1 dye displacement fluorescence; inhibition, % at 3 µM; hit rate 1.3% among 370,000; AID 651821;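 active = inhibition above the plate cutoff, the mean of all test compounds on that plate plus 3 SD, cut at about 35% in these data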;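 note: 0% = DMSO alone and 100% = 100 µM mitoxantrone as full dye displacement; higher means more dye released from RNA so lower well fluorescence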
MPTP inh – permeability transition pore inhibition; inhibition, % at 10 µM; AID 602449; isolated mouse mitochondria, Ca2+ swelling absorbance, 30 min; hit rate 1.4% among 360,000;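 active = inhibition of 50% or more, scaled per plate between neutral and stimulator controls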;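 note: 0% = DMSO wells given calcium and 100% = 1 mM EGTA wells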
KLK7 zymogen act – activates the human kallikrein-7 zymogen; P49862; purified proKLK7, EDANS-DABCYL substrate fluorescence; 100% is mature enzyme control, 0% vehicle; activation, % at 7 µM; hit rate 0.9% among 370,000;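 active = activation above the mean of all tested compounds plus 3 SD, computed per campaign excluding outliers beyond control limits, cut at about 13% in these data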
DSG3 Ab inh – blocks pemphigus antibody binding to human desmoglein-3. hit rate 0.48% among 310,000. binding (percent of control), % at 10 µM. DSG3-coupled beads, scFv-anti-DSG3-GFP binding, flow cytometry; hits give low values. P32926;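 active = binding more than 3 SD below its plate's average and above zero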;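 note: hits lower antibody fragment binding to DSG3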
MPTP counter – mitochondrial membrane potential, counter-screen; shares compounds with MPTP inh; isolated mitochondria, Rhodamine 123 fluorescence; inhibition, % at 10 µM; hit rate 78% among 5,000; in the data active = inhibition above about 22%;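 note: 0% = DMSO vehicle and 100% = positive control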
MPTP abs DR – dose response confirmation of mitochondrial permeability transition pore inhibitors | shares compounds with MPTP inh | isolated mitochondria swelling, absorbance | IC50, µM | hit rate 58% among 780; in the data active = IC50 below about 20 µM
MPTP cs DR – counter-screen for mitochondrial permeability transition pore inhibitors, dose response | isolated mitochondria counterscreen, fluorescence read-out | hit rate 49% among 780 | IC50, µM | shares compounds with MPTP inh; in the data active = IC50 below about 80 µM
Numbers without * were called inactive; i = inactive; · = no result given.

SMILES | ADAM10 inh | ADAM17 inh | rCAG binder | MPTP inh | KLK7 zymogen act | DSG3 Ab inh | MPTP counter | others
COc1ccc2nc(C)cc(C(=O)O)c2c1 | i | -170 | 6 | 3 | 5 | 109 | ·
Cc1ccc(C(C)C)c(OCCNCc2ccccc2)c1 | -1 | 0 | -11 | 56* | 0 | 124 | 19 | MPTP abs DR=4.6*;MPTP cs DR=15*
COc1cc2c(cc1OC)[C@@]1(c3ccccc3)CCCC[C@H]1[C@@H]2NC(=O)C(F)(F)F | -9 | -6 | 1 | · | 0 | · | ·
CCCN1C(=O)/C(=C/c2ccc(OCc3ccc(C(=O)O)cc3)c(OC)c2)NC1=S | 0 | 2 | 5 | 4 | 1 | 98 | ·
COc1ccc(S(=O)(=O)N2CCOCC2)cc1NC(=O)CCNC(=O)c1ccc([N+](=O)[O-])cc1 | -5 | -360 | 1 | 0 | 0 | · | ·
COc1cccc(-c2cc(NC=O)c3ncc(-c4ccc(F)c(Cl)c4)n3c2)c1 | -20 | -8 | 10 | 1 | -1 | · | ·
Nc1nc2c(ncn2[C@@H]2O[C@H](C(=O)N[C@H](Cc3ccccc3)C(=O)O)[C@@H](O)[C@H]2O)c(=O)[nH]1 | -10 | -3 | 2 | · | 0 | · | ·
COC(=O)/C=C1\SC(=NC(=O)c2cccc(Cl)c2)NC1=O | -5 | -2 | 8 | 60* | 1 | 94 | 37*
CCOc1ccc2nc(NC3=NC(C)(C)C=C(C)N3)nc(C)c2c1 | -304 | -75 | 23 | 86* | 3 | · | 85*
COc1cc(C(O)c2nc(-c3ccc(N(C)C)cc3)cs2)ccc1F (centres undefined) | · | · | · | 64* | · | · | 66*
N#C/C(=C(/O)COc1ccccc1)c1nc2ccccc2s1 | 1 | -3 | 6 | 84* | 0 | 93 | 81*
Cc1onc(-c2c(F)cccc2Cl)c1-c1ncc(-c2ccc(Cl)cc2)o1 | 4 | -4 | 1 | · | 0 | · | ·
COc1ccc(NC(=O)Nc2cccc(C(F)(F)F)c2)cn1 | 8 | 2 | 0 | 100* | 0 | 98 | 90*
Cc1ccc(C)c(N(CC(=O)NCc2ccco2)C(=O)CNS(=O)(=O)c2ccccc2)c1 | -8 | -5 | -5 | -1 | -1 | 96 | ·
COc1ccc(NS(=O)(=O)c2ccc3c(c2)OCCO3)cc1OC | 4 | -3 | 3 | 85* | -1 | · | 86*
COCCCNC(=O)C[C@H]1C[C@H](C(=O)N2CCOCC2)[C@@]2(CCC3CCCC3)c3[nH]c4ccc(Cl)cc4c3CCN2C1=O | 0 | 1 | 2 | -1 | 0 | 102 | ·
CC(C)CN(CC(C)C)C(=S)Nc1ccc(Cl)cc1 | -1 | -4 | -4 | 1 | -1 | 102 | ·
CC(=O)c1ccc(OCc2ccc(Oc3c(Cl)cccc3[N+](=O)[O-])cc2)cc1 | 1 | -8 | -1 | 56* | 0 | 92 | 36*
CN1C(=O)CSc2ccc(NC(=O)NCCC3=CCCCC3)cc21 | 5 | 0 | 5 | 75* | 1 | 122 | 78*
Cc1cccc(NS(=O)(=O)c2cccc3nsnc23)c1 | 12 | 3 | 4 | 0 | 0 | 110 | ·
COc1ccc(C2Nc3ccccc3C(=O)N2NS(=O)(=O)c2ccc(C)cc2)c(OC)c1 (centres undefined) | -256 | -83 | 1 | 0 | 8 | 102 | ·
Cc1csc(N=Nc2ccc(N(C)C)cc2)[n+]1[O-] | -2 | -2 | 6 | 68* | 0 | 101 | -22 | MPTP abs DR=i;MPTP cs DR=>80
O=C(Nc1cccc(F)c1)Nc1ccc2c(c1)CCC2 | -6 | 0 | 1 | 67* | 0 | 93 | 92*

Source: PubChem BioAssay (several laboratories)
